Compound activity from PubChem.
This is one part of a sample in which hits are shown more often than they occur.
VCAM1 TNFa pot – enhances TNF alpha induced VCAM1 expression in HUVEC | HUVEC TNFa-stimulated VCAM-1 immunofluorescence, high-content imaging; scaled per plate to unstimulated/TNFa-only wells | 93,000 compounds, 0.19% hits | activation, % at 2 µM;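 active = activation above the screen mean plus 3 SD, with well images confirming the hit on visual review, cut at about 28% in these data, passing the limit was not always enough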;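 also: signal is the number of cytoplasmic VCAM-1 stained grains per positive cell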
VCAM1 pot confirm – potentiators of TNFa-induced VCAM1 expression, confirmation, imaging, HUVEC, triplicate retest; HUVEC TNFa-stimulated VCAM-1 immunofluorescence imaging; activation, % at 2 µM; 230 tested, under 10 active; shares compounds with VCAM1 TNFa pot;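 active = activation above 30% in triplicate retests at 2 µM, then confirmed by visual review of the well images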;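 also: scaled per plate between unstimulated and TNFa-stimulated DMSO control wells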
An asterisk follows results filed as active.

SMILES | VCAM1 TNFa pot | others
Cc1ccc(N=C(c2cccs2)N2CCOCC2)cc1 | -3.8
COC(=O)Cn1cc(C(=O)C2CC2)c2ccccc21 | 54.3* | VCAM1 pot confirm=-11.3
CCC(C)(CC(=O)N(C)CCC#N)c1ccccc1 (configuration not stated) | -10.8
COc1cccc(-c2nc(=S)c3c(n2CCCO)CCCC3)c1 | 18.1
O=C(CSc1ccc2nnc(-c3ccccc3)n2n1)N1CCN(c2ccccc2)CC1 | -8.5
Cc1nc2ccccc2n1CC(=O)NCc1ccccc1 | -7.9
CCn1c2ccccc2c2cc(C3N=C(N)Nc4nc5ccccc5n43)ccc21 (configuration not stated) | 53.6* | VCAM1 pot confirm=-8.8
O=C1CC(c2ccccc2)CN1S(=O)(=O)c1ccccc1 (configuration not stated) | -6.1
CC1CCCCC1NC(=O)c1ccc2c(c1)[nH]c(=O)n2C1CCCC1 (configuration not stated) | -0.2
Cc1ccc(OCCSc2nnc(-c3cccs3)n2C)cc1 | 6.7
CC(=O)OC1COC(N2CCc3cc([N+](=O)[O-])ccc32)C(OC(C)=O)C1OC(C)=O (configuration not stated) | 9.6
COc1ccc(C(C#N)(CCC#N)CCC#N)cc1OC | 36.8* | VCAM1 pot confirm=-18.7
CN(CP(=O)(O)CN(C)S(C)(=O)=O)S(C)(=O)=O | 31.6* | VCAM1 pot confirm=-12.4
COc1ccc(NS(=O)(=O)c2cc(C)ccc2NC(=O)c2cc(C)oc2C)cc1 | -44.4
O=C(Nc1ccc2oc(-c3ccccc3)nc2c1)c1ccc2c(c1)OCCO2 | 30.4* | VCAM1 pot confirm=-9.7
O=C(Nc1cnn(Cc2ccc(Cl)c(Cl)c2)c1)C12CC3CC(CC(C3)C1)C2 | -18.5
O=C(CN1C(=O)c2ccccc2S1(=O)=O)Nc1ccc(S(=O)(=O)N2CCCCCC2)cc1 | 0.2
CCC(C)(C)n1nnnc1CN1CCC(O)(c2cccc(C(F)(F)F)c2)CC1 | -16.0
CC1=C(C(=O)Nc2cc(C)ccc2C)C(c2cccs2)NC(=S)N1 (configuration not stated) | 51.6* | VCAM1 pot confirm=-11.3
N#CC(c1cccc(Cl)c1)c1ccc2c(C(F)(F)F)cc(C(F)(F)F)nc2n1 (configuration not stated) | -6.6
CCOC(=O)c1ccc(NC(=O)CC2SC(=NC)N(C)C2=O)cc1 (configuration not stated) | -17.5
O=C(c1ccc(-n2cnnn2)cc1)N1CCCCC1 | -2.2
Cc1cc(NCc2ccccn2)ccc1Br | 2.9
O=C(CN1CCN(C(=O)c2ccccc2)CC1)Nc1ccc(Br)cn1 | 1.4
COc1ccc(C)cc1NC(=O)COC(=O)C1CC1 | 55.9* | VCAM1 pot confirm=-14.1
SMILES | VCAM1 TNFa pot | others
Cc1ccc(S(=O)(=O)c2cc3c(=O)n4ccccc4nc3n(Cc3ccco3)c2=N)cc1 | -19.9
Cn1c(SCC(=O)NC2CCCCC2)nnc1-c1cccc(N)c1 | -53.6
CC(=O)/C(=N/Nc1cccc(C)c1)N1CCOCC1 | 0.9
Cc1ccc(Cn2nnc3c(=O)n(CC(=O)N4CCN(c5ccccc5)CC4)cnc32)cc1 | 17.5
NC(=O)C1CCN(C(=O)CSc2nc3ccccc3o2)CC1 | 2.8
CC1CCCN(CC(=O)Nc2ccc(S(=O)(=O)NC3CCCCC3)cc2)C1 (configuration not stated) | -7.4
COC(=O)c1cc(OC)c(OCc2cc(C(=O)OC)oc2C)c(OC)c1 | 53.0* | VCAM1 pot confirm=-10.5
CCCCN(CCCNC(=O)c1c(C)cc(=O)oc1C)c1ccccc1 | 39.5* | VCAM1 pot confirm=-5.7
NC(=O)c1ccccc1N=Cc1ccccn1 | 39.5* | VCAM1 pot confirm=-12.7
Nc1nc(COc2ccc3ccccc3c2)cs1 | 13.1
C/C(NC(=O)c1cccs1)=C1\C(=O)C[C@@H]2[C@H]1C2(C)C | 0.6
COCCn1c(SCC(=O)Nc2ccc(Cl)cn2)nc2ccccc21 | -7.4
O=S(=O)(Nc1ccc(-n2cccc2)cc1)c1ccccc1 | -39.5
CN(C)NC1CCS(=O)(=O)C1 (configuration not stated) | -1.2
CCOC(=O)c1cnn(-c2nc(-c3ccc(C)cc3)cs2)c1C(F)(F)F | -96.3
COCCNC(=O)C(c1ccc(C)o1)N(C(=O)c1snc(C(N)=O)c1N)c1cc(C)cc(C)c1 (configuration not stated) | -7.7
O=C(NCc1ccco1)c1ccc(CS(=O)(=O)Cc2ccc(Cl)cc2)o1 | -92.8
CC(C)Cn1c(SCC(=O)NC(=O)NC2CCCC2)nc2ccccc21 | -7.9
COc1nc(C)nc2c1ccc1ccccc12 | -5.6
O=C(Nc1ccccc1)N(CCN1CCOCC1)Cc1ccccc1F | 10.0
NS(=O)(=O)c1ccc(CCNC(=O)C2CCCCC2)cc1 | 32.8* | VCAM1 pot confirm=-13.1
Cc1nn(Cc2ccc(C(=O)N3c4ccc(F)cc4CCC3C)o2)c(C)c1Br (configuration not stated) | -1.4
Cc1ccc(NC(=O)C2CCN(S(=O)(=O)c3c(C)[nH]c(=O)[nH]c3=O)CC2)cc1 | 0.4
O=C(CNC(=O)c1ccco1)OCc1ccc(Cl)cc1 | -22.9
COc1ccc(CCNC(=O)NC23CC4CC(CC(C4)C2)C3)cc1OC | 8.9
SMILES | VCAM1 TNFa pot | others
COc1cccc(C2=NOC(C(=O)Nc3ccccc3SC)C2)c1 (configuration not stated) | 1.7
Cc1ccccc1S(=O)(=O)Nc1nc2ccccc2nc1NCCO | -9.2
COc1ccccc1N(CC(=O)Nc1cccnc1)S(=O)(=O)c1ccccc1 | 8.0
COC1(OC)C(/C=C/c2ccc(C)cc2)C(C#N)(C#N)C1(OC)OC (configuration not stated) | -5.0
CCc1ccccc1NC(=O)c1nnn(CC(=O)Nc2cccc(C)c2C)c1N | -4.4
Cc1cc(N2C(=O)C(=O)/C(=C(/O)c3ccc(F)cc3)C2c2ccc(F)cc2)no1 (configuration not stated) | 5.5
Cc1ccc(SCc2nc(-c3cccnc3)no2)cc1 | -50.6
COc1ccccc1CC(=O)N1CCCc2ccccc21 | -19.2
COCCNC(=O)CSc1nc2ccccc2c(=O)n1CC1CCCO1 (configuration not stated) | 9.5
COc1cc(/C=C(/C#N)C(=O)NCCc2c[nH]c3ccccc23)ccc1OCc1ccccc1F | -36.8
COc1ccc(CNC(=O)CSc2nc(-c3ccccc3)cc(-c3cccs3)c2C#N)cc1 | -0.2
CC(C)(C)NC(=O)CN(C(=O)Cn1nnc(-c2ccccc2F)n1)c1cccc2c1CCCC2 | 4.2
COc1ccc(CCNC(=O)C2CCN(S(=O)(=O)N3CCCCCC3)CC2)cc1OC | 3.4
Cc1ccc(C2/C(=C(/O)c3ccc(OC(C)C)cc3)C(=O)C(=O)N2CCN2CCOCC2)cc1 (configuration not stated) | -4.6
CCCCCOC(=O)C1[C@H]2C(=O)N(CCCOC)C[C@]23C=C[C@H]1O3 (some centres not stated) | -9.6
Cc1ccccc1CSCCNC(=O)CCSc1ccccc1 | 8.6
COc1ccc(C(=O)N2CCN(S(=O)(=O)c3ccccc3)CC2)c(OC)c1 | -7.9
CC(Sc1nnc(-c2cccs2)n1-c1ccccc1)C(=O)NCc1ccco1 (configuration not stated) | -2.6
C=CCSc1nnc2c(n1)OC=Nc1ccccc1-2 | 14.0
Cc1ccccc1NC(=O)Cn1nc(C(F)(F)F)cc1C1CC1 | 54.4* | VCAM1 pot confirm=-8.9
